Many of the other results were omitted from the sample, so hits are more common in it than they were.
CHX counter – Cycloheximide Counterscreen for Small Molecule Inhibitors of Shiga Toxin. max response, %. cell reporter, cycloheximide protein synthesis inhibition counterscreen. actives 12% (n = 300,000); in the data active means max response mostly above about 13%, no sharp cut-off; inactive means mostly below about 14%; further: read at 38.3 µM for the half of the compounds with a filed dose; 0% is about no effect
AMA1-RON2 inh – qHTS for Inhibitors of AMA1-RON; Towards Development of Antimalarial Drug Lead: Primary Screen; Plasmodium falciparum AMA1 (3D7) - RON2 peptide interaction; AlphaScreen AMA1-biotinylated RON2 peptide binding; Potency, µM (highest dose often 58.2 µM), without a hit: top-dose activity change, negative = inhibition, usual class: inhibitors; actives 0.2% (n = 360,000);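 further: potency means the concentration at half of the fitted maximal effect; 0% = vehicle wells and -100% = peptide control; nearly all actives have a fitted effect of over 45% in size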
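AMA1 (3D7) with his tag at 25 nM final met compounds first, then biotinylated RON2 peptide at 25 nM; detection used donor plus acceptor beads, 10 µg/mL apiece, read by AlphaScreen after 30 min at room temperature.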
SARS PLP yeast – qHTS of Yeast-based Assay for SARS-CoV PLP | S. cerevisiae expressing SARS-CoV PLpro, growth rescue | Potency, µM (titrated, usually from 32.9 µM), for inactives: at the top dose activity, positive = growth rescue, usual class: activators | actives 0.19% (n = 330,000) | AID 485353, 2010; calls by dose curve; further: potency means the concentration at half of the fitted maximal effect; 0% is about no effect; nearly all actives have a fitted effect of over 55% in size
AmpC detergent – qHTS Inhibitors of AmpC Beta-Lactamase (assay with detergent). P00811. AmpC hydrolysis of nitrocefin, absorbance 480 nm, 0.01% Triton. Potency, µM (highest dose often 114 µM), inactives show at the highest dose activity change, negative = inhibition, hits mostly inhibitors. actives 0.041% (n = 370,000). AID 485294, 2010;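 further: potency means the concentration at half of the fitted maximal effect; 0% = no-compound wells and -100% = no-enzyme wells; nearly all actives have a fitted effect of over 25% in size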
Target sequence (P00811 whole entry, looked up): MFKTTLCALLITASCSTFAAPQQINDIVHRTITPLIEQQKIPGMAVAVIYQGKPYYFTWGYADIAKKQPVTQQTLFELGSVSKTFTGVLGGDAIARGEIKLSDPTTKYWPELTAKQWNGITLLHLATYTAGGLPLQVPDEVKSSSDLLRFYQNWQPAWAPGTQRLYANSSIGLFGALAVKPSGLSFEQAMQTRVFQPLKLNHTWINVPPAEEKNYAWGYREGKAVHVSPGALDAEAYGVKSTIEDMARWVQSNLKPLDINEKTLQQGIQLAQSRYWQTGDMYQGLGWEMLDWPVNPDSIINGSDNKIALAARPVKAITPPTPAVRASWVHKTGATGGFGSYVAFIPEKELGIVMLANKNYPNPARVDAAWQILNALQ
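AmpC (5.3 nM in the dispensed reagent) in 20 mM phosphate pH 7.0 with 0.01% (detergent screen) or 0.0001% Triton X-100 was preincubated with compounds for 15 min at room temperature. Nitrocefin was then added from an 800 uM solution, and hydrolysis was followed at 480 nm.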
Shiga inhibitor – A qHTS for Small Molecule Inhibitors of Shiga Toxin | AID 2315, 2010 | actives 9.2% (n = 290,000) | inhibition, % at 38.7 µM | Vero cells, Shiga toxin protein synthesis inhibition reporter; in the data active means inhibition mostly above about 28%, no sharp cut-off; inactive means mostly below about 43%; further: 0% is about no effect
AmpC no deterg – qHTS Inhibitors of AmpC Beta-Lactamase (assay without detergent) | P00811 | AmpC nitrocefin hydrolysis, absorbance 480 nm, 0.0001% Triton | Potency, µM (titrated, usually from 57.1 µM), inactives show top-dose activity change, negative = inhibition, hits mostly inhibitors | actives 0.52% (n = 330,000);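 further: potency means the concentration at half of the fitted maximal effect; plate controls were no compound for no effect and no enzyme for full effect; nearly all actives have a fitted effect of over 20% in size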
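20 mM phosphate pH 7.0 + 0.01% (detergent screen) or 0.0001% Triton X-100; 5.3 nM AmpC reagent; cpd preinc 15 min RT; nitrocefin (800 uM stock) to start; A480 q20 s × 4 min; Activity was normalised to no-enzyme and no-compound control wells.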
Numbers without * were called inactive; ? = inconclusive; . = no result given; + = active, no number; [ ] = another dose, or the depositor's remark. Unless noted, the call rests on the fitted dose curve; in most records, active means well fitted curve in the direction sought with a large enough effect; inconclusive means small, poorly fitted or top-dose-only effect, or another doubt; inactive means no such curve, though single readings can be large; an effect the other way counts as inactive or inconclusive.

SMILES	CHX counter	AMA1-RON2 inh	SARS PLP yeast	AmpC detergent	Shiga inhibitor	AmpC no deterg
COC(=O)CCCNC(=O)c1ccc2nc(Cc3ccc(OC)cc3)oc2c1	14*	-4%	-3%	-10%	60	13%
CCOC(=O)c1ccc(NC(=O)C(=O)NCc2ccccn2)cc1	16	37%	-2%	?	25	-4%
O=C(Nc1c(C(=O)Nc2ccc(F)cc2)oc2ccccc12)c1ccccc1F	.	.	.	12%	.	.
COc1ccc(CN2CCNC(=O)C2CC(=O)NCc2cn3ccc(C)cc3n2)c(OC)c1 (stereo not drawn)	-2	15%	0%	6%	3	30%
CN(C)/C=N/c1sc2c(c1C#N)CCC2	43*	6%	4%	-15%	13	133%
COc1ccc(COc2ncnc3ccc(Br)cc23)cc1F	19*	-5%	-2%	-1%	24	-6%
COc1ccc(CNC(=O)C(C)N(Cc2ccccc2OC)C(=O)c2snc(C(N)=O)c2N)cc1 (stereo not drawn)	-5	-3%	0%	2%	-14	-6%
CC(=O)NC(=S)NNC(=O)COc1ccc(Br)cc1	21*	30%	0%	-8%	32	-44%
CCCCOc1ccc(C(=O)NCC(=O)NCCOc2ccccc2)cc1	.	-5%	-2%	?	.	35µM*
CCCCCc1ccc(-c2ccc(OC)cc2)nc1	0	3%	-4%	1%	13	-6%
CN(C)C1=NCCN1CCc1ccccc1	.	23%	2%	?	.	-11%
CN1CCN(/N=C/c2nc(-c3ccccc3)n3ccccc23)CC1	3	26%[11.6 µM]	6%	-1%	41*	-28%
CCOc1ccccc1NC(=O)C(OC(=O)c1cnc(C)cn1)c1ccccc1 (stereo not drawn)	.	-7%	.	.	.	.
Cc1ccc(NC(=O)c2ccc(NCc3ccc(F)cc3)nc2)cc1	-3	?	0%	-2%	-3	-23%
Cn1ccsc1=NC(=O)c1cccc(OC(F)F)c1	45*	5%	-3%	-13%	92*	-5%
CCSc1nc(-c2ccccc2)c(C#N)c(=O)[nH]1	3	5%	2%	-1%	-3	2.2µM*
O=C(O)c1ccc(COc2ccc3c(c2)CCC3)cc1	25*	2%	-2%	-5%	54*	-33%
COc1cc(O)ccc1C(=O)CCc1ccc(O)cc1	12*	-4%	-7%	-8%	16	-37%
O=C(O)c1ccccc1Nc1ccc([N+](=O)[O-])cc1	27*	-22%	-12%	1%	32	-10%
COc1ccc(C(C)=O)cc1CSc1nnc(Nc2c(C)cccc2C)s1	-2	-2%	21%	-3%	-3	-19%
O=C(c1cc(C(=O)NCc2ccccc2)c(=O)n(Cc2ccccc2)c1)c1cc(Cl)ccc1O	7	-8%[2.32 µM]	8%	2%	-11	?
Cc1sc(NC(=O)c2ccco2)nc1-c1ccccc1	44*	-2%	-27%	-9%	103*	-14%
CC(C)(C)c1cc(NC(=O)c2ccco2)no1	44*	-9%	-5%	5%	81*	-18%
CC1Cc2ccccc2N1C(=O)CN1C(=O)COc2ccccc21 (stereo not drawn)	-1	-3%	5%	-9%	-5	-12%
Cc1ccc(C(=O)NCC(=O)OCC(=O)Nc2ccc(Cl)cn2)cc1	.	-1%	-27%	-1%	.	-24%
SMILES	CHX counter	AMA1-RON2 inh	SARS PLP yeast	AmpC detergent	Shiga inhibitor	AmpC no deterg
COc1ccccc1-c1ccc(SCc2ccc(F)cc2)nn1	39*	-8%	-2%	-13%	65*	-24%
Cc1occc1-c1nnc(SCC(=O)c2ccc(F)cc2)n1Cc1ccco1	12*	-26%	1%	0%	14	-19%
C=C(C)C1CC=C(C)/C(=N/NC(=O)c2ccc(NC(=O)c3cccc(C)c3)cc2)C1 (stereo not drawn)	-1	-3%	9%	-4%	13	-31%
Clc1ccc(-c2nnn3c2nc(NC2CCCCC2)c2ccccc23)cc1	.	.	.	10%	.	.
Cc1cc(C)n(-c2cc(-n3nc(C)cc3C)ncn2)n1	8	1%	?	-11%	-3	3%
COc1ccc(Nc2sc(C(=O)Nc3cccc(Cl)c3)c(N)c2C(=O)Nc2ccccc2OC)cc1	-6	.	11%	4%	-11	-42%
O=C(/C=C/c1ccc(F)cc1)NC(=S)N1CCN(Cc2ccccc2)CC1	1	28%	-1%	1%	11	-13%
COc1cc2ccccc2cc1C(=O)Nc1ccc(Br)cn1	25*	20%	3%	-9%	86	-13%
Cc1ccn2c(C=O)c(-c3ccc(F)cc3)c(C=O)c2c1	28*	0%	-2%	1%	47	-5%
O=C(N/N=C/c1ccc(-c2cccc([N+](=O)[O-])c2)o1)c1cccs1	13*	-3%	0%	-11%	6	-43%
CCCCOc1ccc(C(=O)NCCc2cccs2)cc1	43*	.	-6%	8%	123*	-14%
C#CCSc1nnc(-c2ccc(OC)cc2)o1	37*	-21%	19%	?	46	-5%
COC(=O)CSc1nnc(CNC(=O)c2cc(OC)cc(OC)c2)n1-c1ccc(F)cc1	3	0%	-1%	-6%	19	64%
Cc1csc(NC(=O)c2ccccc2O)n1	56*	40%	-49%	-8%	89*	-10%
O=C(c1ccco1)N(CCC(c1ccccc1)c1ccco1)Cc1ccc(F)cc1 (stereo not drawn)	22*	-7%	-21%	1%	20	-9%
Cc1cc(C(=O)Nc2sc3c(c2C#N)CCC3)no1	26*	5%	-9%	1%	38*	-23%
c1ccc(Cn2ncc3ccccc32)cc1	8	3%	4%	?	18	-8%
COc1ccc(NC(=O)Nc2ccc3c(c2)C(=O)N([C@H](C)CO)C[C@H](C)[C@@H](CN(C)C(=O)Nc2ccc(C(F)(F)F)cc2)O3)cc1	.	-29%	9%	.	.	191%
Cc1occc1C(=O)NNC(=O)COc1ccc(Br)cc1Br	14	6%	-4%	?	50*	-57%
Cc1ccc(OCCNC(=O)c2ccco2)cc1C	17*	6%	-6%	-1%	74*	-17%
CC(=O)Nc1ccc2nc(-c3ccncc3)[nH]c2c1	10	-1%	2%	-3%	30	-6%

Screening data from PubChem BioAssay.
